# Screening data: PubChem BioAssay, National Center for Advancing Translational Sciences (NCATS)
# HTT aggregate = inhibitors of mutant huntingtin aggregate formation in PC12 cells. hit rate 1.1% among 220,000. PC12 HttQ103-GFP aggregates, Acumen cytometry, 40 h. Potency, µM (highest dose often 46.1 µM), for inactives: at the highest dose activity change, negative = inhibition, most hits filed as inhibitors; further: potency means the concentration at half of the fitted maximal effect; on the % scale 0 is the no-effect control and ±100 the full control effect; nearly all actives have a fitted effect of over 60% in size
#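 Compounds (qHTS titration) were added to PC12 cells expressing an ecdysone-driven HTT exon 1 Q103–GFP fusion after induction with 100 nM tebufenozide. Aggregate formation was measured as GFP objects in cell lysates.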
# IMPase Li cell = IMPase inhibition in cells with lithium potentiation; CHO-M1 cells, IP1 TR-FRET (IP-One), carbachol + lithium; Potency, µM (top dose mostly 59.4 µM), for the others: top-dose activity, negative = IMPase inhibition, most hits filed as inhibitors; hit rate 0.35% among 210,000; AID 1457;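 further: IP1 builds up when IMPase is blocked and the TR-FRET signal falls; potency means the concentration at half of the fitted maximal effect; plate controls were basal vehicle for no effect and high inhibitor control for full effect; nearly all actives have a fitted effect of over 50% in size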
#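 Lithium-sensitised IP1 accumulation assay; M1-expressing CHO cells treated 30 min at 37C with compound. Competitive antibody detection by time-resolved FRET followed a 10 min room-temperature lysis step.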
# HTT cytoprotect = protects HTT-Q103 PC12 cells, measured by ATP | Potency, µM (series often up to 56.4 µM), for inactives: cytoprotection (ATP increase), most hits filed as activators | PC12 HTT-Q103 induced, cytoprotection, ATP luminescence, 40 h | hit rate 0.14% among 230,000; further: potency means the concentration at half of the fitted maximal effect; % of control where 0% means no effect; nearly all actives have a fitted effect of over 45% in size
#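 Huntington model: PC12 line, ecdysone-inducible HTTQ103 exon1–GFP, tebufenozide 100 nM. Test articles in a dose series. Endpoint luminescence from cellular ATP.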
# IMPase cell inh = IMPase inhibition in cells | AID 901 | CHO-M1 cells, IP1 accumulation, HTRF TR-FRET ratio | inhibition (IP1 accumulation), % at 46.1 µM | 120,000 tested, under 10 active; active means well fitted curve in the direction sought with a large enough effect in the signal ratio, not every such curve was filed as active; inconclusive means small, poorly fitted or top-dose-only effect, or a change in a side signal; inactive means no such curve, though single readings can be large or run the other way; the % refers to the signal ratio;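 further: cells stimulated with carbachol in lithium chloride buffer; plate controls were DMSO basal wells for no effect and reference inhibitor wells for full effect; higher means more IMPase inhibition seen as more IP1 and lower FRET ratio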
# Target sequence (P97697 whole entry, looked up): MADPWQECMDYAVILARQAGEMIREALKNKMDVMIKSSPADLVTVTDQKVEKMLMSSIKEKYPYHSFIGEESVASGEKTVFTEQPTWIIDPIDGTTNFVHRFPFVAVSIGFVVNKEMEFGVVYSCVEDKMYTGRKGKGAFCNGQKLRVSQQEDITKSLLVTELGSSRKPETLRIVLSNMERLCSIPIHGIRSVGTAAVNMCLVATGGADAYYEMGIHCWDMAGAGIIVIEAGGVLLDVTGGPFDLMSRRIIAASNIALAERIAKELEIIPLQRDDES
#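 Carbachol-driven Gq signalling in CHO-M1 cells (2000/well) generates IP1. Compounds that block IMPase raise IP1 and so reduce the FRET signal from Eu-anti-IP1 and d2-IP1 after a 10 min room-temperature lysis.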
# NPSR antag = antagonists of human neuropeptide S receptor cAMP signaling. hit rate 1% among 220,000. CHO-NPSR cells, cAMP TR-FRET, antagonist mode. Potency, µM (titrated, usually from 38.3 µM), for the others: top-dose activity change, negative = inhibition, most hits filed as inhibitors. Q6W5P4. AID 1461; further: potency means the concentration at half of the fitted maximal effect; on the % scale 0 is the no-effect control and ±100 the full control effect; nearly all actives have a fitted effect of over 50% in size
# Target sequence (Q6W5P4 whole entry, looked up): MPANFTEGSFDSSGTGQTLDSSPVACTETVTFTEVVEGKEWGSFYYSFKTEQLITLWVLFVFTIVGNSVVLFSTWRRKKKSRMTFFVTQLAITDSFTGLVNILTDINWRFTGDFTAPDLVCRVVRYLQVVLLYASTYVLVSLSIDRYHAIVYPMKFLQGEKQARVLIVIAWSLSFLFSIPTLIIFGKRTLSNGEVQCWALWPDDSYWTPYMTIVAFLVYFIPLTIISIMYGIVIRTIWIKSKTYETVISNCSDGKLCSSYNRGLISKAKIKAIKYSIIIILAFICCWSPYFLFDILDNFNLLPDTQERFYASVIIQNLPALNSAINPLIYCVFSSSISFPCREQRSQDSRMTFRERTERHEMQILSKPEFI
# PNC assembly inh = perinucleolar compartment assembly inhibition | hit rate 3.1% among 140,000 | AID 2417 | activity change (PNC), negative = inhibition, % at 10 µM | PC3M PTB-GFP, PNC prevalence imaging, 16 h; stronger effect = lower value;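 active means readout at or below -70, meaning at least 70% loss of cells showing the perinucleolar compartment, a nuclear body marking cancer cells; inconclusive means readout between -30 and a set limit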;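 further: plate controls were DMSO wells for no effect and camptothecin positive control wells for full effect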
#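 Compounds are pinned in duplicate onto adhered PC3M cells stably expressing GFP-tagged PTB and incubated 16 h at 37 C. Cells are then fixed, nuclei stained with Hoechst, and PNC-positive cells counted.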
# An asterisk follows results filed as active; ? = inconclusive; . = not tested or not shown; [ ] = remark or other dose. This is a sample that favours compounds with a hit; in the whole collection about 3.4% have one here. Unless noted, the call rests on the fitted dose curve; in most records, active means well fitted curve in the direction sought with a large enough effect; inconclusive means small, poorly fitted or top-dose-only effect, or another doubt; inactive means no such curve, though single readings can be large; an effect the other way counts as inactive or inconclusive.
SMILES,HTT aggregate,IMPase Li cell,HTT cytoprotect,IMPase cell inh,NPSR antag,PNC assembly inh
COc1ccc(-c2cc(C(F)F)n3ncc(C(=O)N4CCc5ccccc54)c3n2)cc1,1.6µM*,18%,-69%[10 µM],.,35%,.
COCCn1c(Cc2cccn2C)nnc1SCC(=O)NCc1ccc2c(c1)OCO2,-11%,-1%,-17%,.,3%,.
CS(=O)(=O)Nc1cccc2cccnc12,?,-8%[38.3 µM],-13%,0,-15%[46.1 µM],38
COc1ccc(NS(=O)(=O)c2cccc(NC(=O)c3ccc(S(=O)(=O)N4CCCCCC4)cc3)c2)cc1,?,11%,36%[0.074 µM],.,-18%,-112*
CCOCCn1c(-c2ccc(OC)cc2)nc2ccccc21,-4%,6%[38.3 µM],-10%,-1,-15%[46.1 µM],-106*
CN(C)S(=O)(=O)c1ccc(-c2csc(N/N=C/c3ccco3)n2)cc1,0%[9.22 µM],.,21%[10 µM],.,-9%,.
Cc1ccc(S(=O)(=O)Cn2nnnc2C(CC(C)C)N2CCN(C(=O)c3ccco3)CC2)cc1 (stereo not drawn),-4%,3%,5%[10 µM],.,0%,-113*
O=C(Nc1nc2nccc(-c3ccccc3)n2n1)c1ccc(F)cc1,3%,10µM*,4%[10 µM],.,-5%,?
C[N+](C)(C)CCC(=O)c1cccc2ccccc12,.,24%,-28%,5,32µM*,.
CCCCC(c1nnnn1CC1CCCO1)N1CCN(Cc2ccccc2)CC1 (stereo not drawn),-24%,9%,-3%[10 µM],2,9%[46.1 µM],-100*
Cc1nc(C(F)(F)F)c(C(=O)N/N=C(\N)c2ccccn2)s1,22µM*,-1%,-164%,.,6%,.
CCOC(=O)N1CCC(N2CCCC(CO)(Cc3cccc(OC)c3)C2)CC1 (stereo not drawn),0.0006µM*,21%,.,.,11%,.
Cc1ccc(O)c(C(=O)CC(=O)c2cccc(F)c2)c1,18µM*,10%[38.3 µM],-6%[10 µM],-6,?,?
Cc1ccc(C(C)C)c(OCCSc2nc3ccccc3n2CC(O)CO)c1 (stereo not drawn),.,.,.,8,.,.
CCCOc1ccc(-c2cc(C(F)(F)F)c(C#N)c(SCCC(=O)O)n2)cc1,.,.,.,0,.,.
c1ccc2c(c1)oc1c(NCc3ccc4c(c3)OCO4)ncnc12,11µM*,8%[38.3 µM],4%[10 µM],7,-20%[46.1 µM],25
Cc1[nH]c2ccccc2c1/C=N/Nc1ccccc1[N+](=O)[O-],12%,17%,1%[10 µM],.,10µM*,.
COc1cc(/C=C/C(=O)OCC(=O)Nc2ccc3c(c2)OCCO3)ccc1OCC#N,3%,-3%,-6%[10 µM],.,4%,16
O=C(CCC(=O)N(CC(=O)NC1CCCC1)C1CCCC1)Nc1ccccn1,-23%,2%[38.3 µM],-18%[10 µM],2,-7%[46.1 µM],-4
COCCCn1c(SCC(=O)OC2CCCCC2)nnc1-c1ccco1,-15%,6%[38.3 µM],15%,-1,-3%[46.1 µM],5
COc1ccc(CNC(=O)c2ccccc2C(=O)O)cc1,10%,-5%,.,.,7%,13
CN1CCN(S(=O)(=O)c2ccc(Sc3nnnn3-c3ccccc3)c([N+](=O)[O-])c2)CC1,11µM*,-5%,8%[10 µM],.,27%,8
CC(=O)N1CCN(c2cc3c(cc2F)c(=O)c(C(=O)O)cn3C2CC2)CC1,7%,0%,11%[10 µM],.,2%,.
CNC(=S)Nc1cc(C(=O)N2CCCC2)ccc1N1CCCC1,10%,21%,-50%,.,20%,.
COc1ccc(/C=N/NC(=O)COc2ccccc2-c2ccccc2)cc1,13%,46%[38.3 µM],12%[10 µM],-8[1.84 µM],?,-115*
SMILES,HTT aggregate,IMPase Li cell,HTT cytoprotect,IMPase cell inh,NPSR antag,PNC assembly inh
Cc1ccc(C)c(SCC(=O)Nc2cc(C)nn2-c2ccc(F)cc2)c1,-1%,.,12%[10 µM],4,-5%[46.1 µM],15
CCSc1ccc2cc(OC)ccc2[n+]1CC,8.9µM*,8%,-50%,.,4%,.
CCc1c(C)nc2ncnn2c1Nc1ccc(C#N)c(Cl)c1,13µM*,-14%[38.3 µM],-3%,1,14%[7.67 µM],-13
Cc1ccc(CNC(=O)C2CCCN(S(=O)(=O)c3cccnc3)C2)cc1 (stereo not drawn),-22%,-1%[38.3 µM],7%,10,-9%[46.1 µM],?
CC(C)NC(=O)CSc1nnc(-c2ccc(C(C)(C)C)cc2)n1C,-9%,6%,-1%[10 µM],9,12%[46.1 µM],-100*
Cc1ccc(/C=N\NC(=O)c2cc(OCC(F)(F)F)ccc2OCC(F)(F)F)cc1,-13%,-1%[38.3 µM],-26%,-13,-3%[46.1 µM],?
O=Nc1ccc2oc(=O)ccc2c1,.,27%,-14%[1.9 µM],14,-11%[46.1 µM],.
CCC(=O)N(C1=C(NC)C(=O)c2ccccc2C1=O)C(C)C,28µM*,-9%,-110%,.,11%,.
Cc1cc(Nc2cccc(F)c2)nc(-c2ccccc2O)n1,25µM*,17%[38.3 µM],-21%,5,?,-21
Cc1nc2ccccc2n1CCCOc1ccccc1,?,10%,6%[1.9 µM],-1,0%[46.1 µM],-105*
CC(C)(C)OC(=O)NCC(=O)Oc1cc2oc(=O)cc(-c3ccccc3)c2cc1Cl,4µM*,-11%,-20%[10 µM],.,-1%,?
C#CCCCO/N=C1/C[C@@H](O)[C@@H](O)[C@@H]2[C@@H]3C(=O)N(CCC(=O)OCC)C(=O)[C@H]3CC[C@@H]12,.,.,-7%[10 µM],.,.,.
C=CCn1c(NC(C)c2cc(Cl)ccc2O)nc2ccccc21 (stereo not drawn),11µM*,33%[38.3 µM],-3%,6,?,19
COc1cc(-c2nnc(-c3cc(OC)c(OC)c(OC)c3)o2)cc(OC)c1OC,-1%,6%,26%[10 µM],-6,5%[46.1 µM],-100*
CCSc1nc(C)nc2sc(C)c(C)c12,-8%[9.22 µM],.,-8%[10 µM],.,-11%,.
O=C(NC1CCCCC1)C(c1cccnc1)N(C(=O)CCl)c1ccc(F)cc1 (stereo not drawn),6.3µM*,7%,-71%[10 µM],.,-23%,-21
C/C(=N\NC(=O)CSCc1ccc([N+](=O)[O-])cc1)c1ccccc1O,10µM*,1%,.,.,-3%,7
O=C(CN1CCCC1)N1c2ccccc2Sc2ccc(C(F)(F)F)cc21,-15%,35%,13%[1.9 µM],22,-11%[46.1 µM],17
O=C1C(C=Nc2ccccc2O)=C(O)c2ccccc21,?,1%[38.3 µM],-48%,7,-28%[46.1 µM],0
COc1ccccc1OCCC(=O)OCC(=O)NC(C)c1ccccc1 (stereo not drawn),9%,-1%,21%[10 µM],-6,15%,-84*
CNC(=O)NC(=O)CSc1nnc(-c2ccco2)n1Cc1ccccc1,-2%,-13%[38.3 µM],-2%,45,0%[46.1 µM],45
C=CCn1c(C)c(C(C)=O)c(SC)nc1=S,19%,4%[38.3 µM],5%,1,-2%[46.1 µM],-84*
CSc1nc2nc3c(cn2n1)C(=O)CC(c1ccccc1)C3 (stereo not drawn),8%,2%[38.3 µM],2%,8,-8%[46.1 µM],24
CCCCn1c(SCC(=O)N2CCN(c3ccccc3)CC2)nc2ccsc2c1=O,2%,.,1%[0.074 µM],7,?,-112*
Cc1cc(C)cc(C(=O)N2CCCCCC2)c1,-4%,-15%[38.3 µM],8%[10 µM],4,-1%[46.1 µM],0
